Values joined by “and” are separate entries in the source; they are usually repeats but may differ in a detail not shown here. Equal entries are not always repeated. Active and inactive are the calls of the source.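 The calls were made as follows, unless noted: active = mean z-score across replicates of 1.96 or higher in either the MELAS or the Rieske mutant cell line; inactive = the rest.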
Tests used:
[1] = Wnt pathway potentiators raising nuclear beta-catenin – imaging, WNT3A-conditioned medium, mouse C2C12, NPC library, primary screen (AID 1117326; in the data active = nuclear beta-catenin stimulation mostly above about 4.2%, no sharp cut-off; inactive = mostly below about 10%); settings: stronger effect = higher value
[2] = stimulators of insulin release from INS-1E, primary screen, cell-based, 5 mM glucose, NPC library (AID 1117329;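 active = compound raises insulin release from rat beta cells at 5 mM glucose, no numeric limit stated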); settings: rat INS-1E insulin secretion, at 10 µM, stronger effect = higher value
[3] = growth inhibition of GSK3B-pretreated HCT116 cells – cell-based, CellTiter-Glo, 0.2 to 20 µM (AID 1117336;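 active = compounds lowering colon cancer cell viability after pretreatment blocking the GSK3B kinase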); settings: HCT116 viability after GSK3B inhibitor, at 20 µM, stronger effect = higher value
[4] = inhibition of endothelial tube formation, primary screen, imaging, VEGF stimulated, CD31 staining, tube area, NPC library (AID 1117340;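 active = compound that reduces growth-factor-driven endothelial tube area in a mixed cell culture, no cutoff stated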); settings: VEGF-stimulated ADSC/ECFC co-culture, at 10 µM, stronger effect = higher value
[5] = GLP1 release stimulators, primary, NCI-H716, NPC library (AID 1117341;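 active = compound raises GLP1 secretion from the human gut endocrine cells, with no numeric limit stated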); settings: NCI-H716 cells, at 10 µM, stronger effect = higher value
[6] = HCT116 colon cancer cell growth inhibition, primary screen, CellTiter-Glo luminescence, NPC library (AID 1117342;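 active = compounds that lower survival of HCT116 colon cancer cells in the luminescence readout, no numeric limit stated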); settings: at 20 µM (top of the series)
[7] = reduced SW480 viability measured with CellTiter-Glo, NPC library, primary (AID 1117343;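 active = compounds that lower viability of the colon cancer cells in the luminescence readout, with no numeric limit stated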); settings: CellTiter-Glo luminescence; at 20 µM (top of the series) unless noted
[8] = NPC library primary testing for decreased DLD-1 cell viability via CellTiter-Glo (AID 1117346;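 active = compounds that lower survival of DLD-1 colon cancer cells in the luminescence readout, no cutoff given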); settings: DLD-1 viability, CellTiter-Glo luminescence; at 20 µM (top of the series)
[9] = EMT-state selective cytotoxicity in co-culture – imaging, PC-3E GFP, TEM4-18 mCherry, primary screen (AID 1345086;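 active = compounds killing one labelled cell type while sparing the other, by normalised counts and ratio limits, not self-fluorescent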;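 as to all read-outs here: cells exposed to compound for 72 h before imaging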;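 as to red/green cell ratio (normalised): normalised mesenchymal count divided by normalised epithelial count so high means epithelial killing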); settings: PC-3E GFP / TEM4-18 mCherry co-culture, imaging cell counts, at 1 µM; for red/green cell ratio (normalised): actives lie on both sides, counts scaled to control wells, 1 = unselective
[10] = viability loss with induced miR-34 in A549 – imaging, A549 dox-inducible miR-34, nuclei and caspase counts, primary screen (AID 1347080;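 active = compounds whose cell count with miR-34 switched on is under 0.7 times the count with it off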); settings: A549 miR-34 inducible, Hoechst nuclei count, 48 h
[11] = MELAS cybrid and Rieske KO viability enhancers – cell-based, MELAS cybrids, Rieske KO mouse fibroblasts, CellTiter-Glo, primary screen (AID 1508586); settings: low glucose;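 also: z relative to plate mean and SD of compound and empty wells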
[12] = biological target: NAD(+) hydrolase SARM1 (Homo sapiens) (UniProt Q6SZW1); test: blocking NAD cleavage by SARM1 SAM-TIR – cell lysate, NAD-Glo luminescence (AID 1508614;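 active = compound whose remaining NAD level is above about 45 nM, limit read from the data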;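 also: higher remaining NAD means stronger inhibition of SARM1 NADase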); settings: SAM-TIR HEK293T lysate NADase, at 1 µM, stronger effect = higher value
Sequence of NAD(+) hydrolase SARM1 (Homo sapiens) (Q6SZW1 whole entry, looked up): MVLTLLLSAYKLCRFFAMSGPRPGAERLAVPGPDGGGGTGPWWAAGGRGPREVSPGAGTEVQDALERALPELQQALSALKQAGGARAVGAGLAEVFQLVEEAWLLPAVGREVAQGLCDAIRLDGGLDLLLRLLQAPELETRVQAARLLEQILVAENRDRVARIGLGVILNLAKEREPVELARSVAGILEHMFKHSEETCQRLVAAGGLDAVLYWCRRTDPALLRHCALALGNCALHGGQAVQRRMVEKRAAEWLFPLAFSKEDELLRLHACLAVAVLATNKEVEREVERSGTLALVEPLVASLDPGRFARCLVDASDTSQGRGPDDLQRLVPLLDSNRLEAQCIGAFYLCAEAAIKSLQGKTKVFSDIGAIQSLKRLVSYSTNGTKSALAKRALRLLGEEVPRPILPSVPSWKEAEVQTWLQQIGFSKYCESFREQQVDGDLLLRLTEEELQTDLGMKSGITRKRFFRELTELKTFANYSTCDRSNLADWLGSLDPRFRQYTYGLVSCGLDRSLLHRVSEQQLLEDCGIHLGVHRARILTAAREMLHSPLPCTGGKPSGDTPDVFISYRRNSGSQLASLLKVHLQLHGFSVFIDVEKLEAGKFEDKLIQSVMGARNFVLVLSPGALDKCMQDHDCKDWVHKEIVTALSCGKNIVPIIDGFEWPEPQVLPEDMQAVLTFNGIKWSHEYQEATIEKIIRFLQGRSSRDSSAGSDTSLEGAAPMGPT

[13] = P. berghei load reduction in hepatocytes – cell-based, HepG2, luciferase luminescence, HepG2 viability, primary screen (AID 624349; in the data active = parasite load remaining mostly below about 12%, no sharp cut-off; inactive = mostly above about 10%;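 also: 100% = mean of DMSO negative control wells on the same plate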); settings: P. berghei liver stage in HepG2, luciferase luminescence, concentration not given here; parasite load remaining: stronger effect = lower value; viability: measured here: HepG2 viability without parasites
[14] = compounds altering viability of human ES cells (AID 493140; call rule not given here;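 also: cells exposed to compounds for four days before counting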); settings: human embryonic stem cell survival screen; stronger effect = higher value
[15] = measured here: epithelial PC-3E GFP cell survival
[16] = measured here: mesenchymal TEM4-18 mCherry cell survival
[17] = stronger effect = lower value, cell number ratio, induced over uninduced
[18] = measured here: relative caspase fold change +Dox/-Dox
[19] = measured here: total cells with miR-34 induction, stronger effect = lower value
[20] = measured here: total cells without miR-34 induction
[21] = MELAS cybrid survival, CellTiter-Glo 48 h, stronger effect = higher value
[22] = Rieske KO mouse fibroblast survival, CellTiter-Glo 72 h

Question: What does the source list for `CC(=O)NCCCS(=O)(=O)O`?
Answer: nuclear beta-catenin stimulation ([1]; at 10 µM): -1.9% (inactive); nuclear beta-catenin stimulation ([1]; stimulation, at 2 µM): -0.8%; insulin secretion stimulation [2]: -0.1% (inactive); viability decrease [3]: -7.6% (inactive); tube area decrease [4]: 3.7% (inactive); GLP1 secretion stimulation [5]: -1.3% (inactive); inhibition of viability [6]: 1.8% (inactive); viability decrease (inhibition) [7]: 4.2% (inactive); viability decrease (inhibition) [8]: -2% (inactive); red/green cell ratio (normalised) [9]: 0.97 (inactive); normalised cell number [9, 15]: 1; normalised cell number [9, 16]: 0.97; fold change [10, 17]: 0.904 (inactive); fold change [10, 18]: 0.789; cell count [10, 19]: 8720; cell count [10, 20]: 9650; z-score [11, 21]: -0.172 (inactive); z-score [11, 22]: 0.0861; remaining NAD [12]: 10 nM (inactive)

Question: With `CCCCCCCCCCCCCCCCCCCCCCO` as the molecule, how does the parasite load remaining [13] read?
Answer: Its parasite load remaining is 85.5% (inactive).

Question: And the viability [13]?
Answer: Its viability is 109%.

Question: And the nuclear beta-catenin stimulation ([1]; at 10 µM)?
Answer: Its nuclear beta-catenin stimulation is 3.4% (inactive).

Question: What about the nuclear beta-catenin stimulation ([1]; stimulation, at 2 µM) of the same molecule?
Answer: Its nuclear beta-catenin stimulation is 2.9%.

Question: And the insulin secretion stimulation [2]?
Answer: Its insulin secretion stimulation is -2.5% (inactive).

Question: What about the viability decrease [3] of the same molecule?
Answer: The viability decrease was -7.2% (inactive).

Question: What about the tube area decrease [4] of the same molecule?
Answer: The tube area decrease was -8.1% (inactive).

Question: What about the GLP1 secretion stimulation [5] of the same molecule?
Answer: The GLP1 secretion stimulation was 1.1% (inactive).

Question: What about the inhibition of viability [6] of the same molecule?
Answer: Its inhibition of viability is -36.7% (inactive).

Question: And the viability decrease (inhibition) [7]?
Answer: The viability decrease (inhibition) was 16.6% (inactive).

Question: What about the viability decrease (inhibition) [8] of the same molecule?
Answer: Its viability decrease (inhibition) is 7.8% (inactive).

Question: And the red/green cell ratio (normalised) [9]?
Answer: Its red/green cell ratio (normalised) is 1.1 (inactive).

Question: What about the normalised cell number [9, 15] of the same molecule?
Answer: Its normalised cell number is 0.99.

Question: What about the normalised cell number [9, 16] of the same molecule?
Answer: Its normalised cell number is 1.09.

Question: And the fold change [10, 17]?
Answer: The fold change was 0.841 (inactive).

Question: What about the fold change [10, 18] of the same molecule?
Answer: Its fold change is 5.17.

Question: And the cell count [10, 19]?
Answer: Its cell count is 10500.

Question: And the cell count [10, 20]?
Answer: Its cell count is 12500.

Question: What about the remaining NAD [12] of the same molecule?
Answer: Its remaining NAD is 10 nM (inactive).

Question: For `Cn1c(=O)c2c(ncn2CC2OCCO2)n(C)c1=O`, which parasite load remaining [13] is on record?
Answer: The parasite load remaining was 22.8% (inactive).

Question: What about the viability [13] of the same molecule?
Answer: Its viability is 112%.

Question: What about the nuclear beta-catenin stimulation ([1]; at 10 µM) of the same molecule?
Answer: The nuclear beta-catenin stimulation was 2.7% (inactive).

Question: And the nuclear beta-catenin stimulation ([1]; stimulation, at 2 µM)?
Answer: Its nuclear beta-catenin stimulation is 1.1%.

Question: What about the insulin secretion stimulation [2] of the same molecule?
Answer: Its insulin secretion stimulation is -2.4% (inactive).

Question: What about the viability decrease [3] of the same molecule?
Answer: The viability decrease was -0.95% (inactive).

Question: What about the tube area decrease [4] of the same molecule?
Answer: Its tube area decrease is -3.4% (inactive).

Question: What about the GLP1 secretion stimulation [5] of the same molecule?
Answer: Its GLP1 secretion stimulation is -1.2% (inactive).

Question: And the inhibition of viability [6]?
Answer: Its inhibition of viability is 16.1% (inactive).

Question: And the viability decrease (inhibition) [7]?
Answer: Its viability decrease (inhibition) is 46.8% (inactive).

Question: And the viability decrease (inhibition) [8]?
Answer: The viability decrease (inhibition) was 11.7% (inactive).

Question: What about the red/green cell ratio (normalised) [9] of the same molecule?
Answer: The red/green cell ratio (normalised) was 0.85 (inactive).

Question: What about the normalised cell number [9, 15] of the same molecule?
Answer: Its normalised cell number is 1.16.

Question: What about the normalised cell number [9, 16] of the same molecule?
Answer: Its normalised cell number is 0.98.

Question: And the fold change [10, 17]?
Answer: The fold change was 0.901 (inactive) and 0.895 (inactive).

Question: And the fold change [10, 18]?
Answer: Its fold change is 0.475 and 1.33.

Question: And the cell count [10, 19]?
Answer: Its cell count is 8400 and 9760.

Question: And the cell count [10, 20]?
Answer: The cell count was 9320 and 10900.

Question: And the z-score [11, 21]?
Answer: The z-score was -0.299 (inactive) and -0.511 (inactive) and 0.326 (inactive).

Question: And the z-score [11, 22]?
Answer: Its z-score is -0.174 and -0.641 and -0.268.

Question: What about the remaining NAD [12] of the same molecule?
Answer: The remaining NAD was 10 nM (inactive).

Question: Which survival [14] does the source give for `CN(C)CCN(Cc1ccc(Cl)cc1)c1ccccn1` here?
Answer: Its survival is 0.25 (inactive).

Question: And the parasite load remaining [13]?
Answer: Its parasite load remaining is 93.8% (inactive).

Question: And the viability [13]?
Answer: Its viability is 98.9%.

Question: And the nuclear beta-catenin stimulation ([1]; at 10 µM)?
Answer: The nuclear beta-catenin stimulation was 1.9% (inactive).

Question: What about the nuclear beta-catenin stimulation ([1]; stimulation, at 2 µM) of the same molecule?
Answer: Its nuclear beta-catenin stimulation is 1.4%.

Question: And the insulin secretion stimulation [2]?
Answer: Its insulin secretion stimulation is 88.8% (active).

Question: What about the viability decrease [3] of the same molecule?
Answer: The viability decrease was -112% (inactive).

Question: And the tube area decrease [4]?
Answer: The tube area decrease was -2% (inactive).

Question: What about the GLP1 secretion stimulation [5] of the same molecule?
Answer: Its GLP1 secretion stimulation is 7% (inactive).

Question: And the inhibition of viability [6]?
Answer: The inhibition of viability was 30.7% (inactive).

Question: What about the viability decrease (inhibition) [7] of the same molecule?
Answer: The viability decrease (inhibition) was 41.9% (inactive).

Question: What about the viability decrease (inhibition) [8] of the same molecule?
Answer: The viability decrease (inhibition) was 2.4% (inactive).

Question: And the red/green cell ratio (normalised) [9]?
Answer: The red/green cell ratio (normalised) was 0.8 (inactive).

Question: What about the normalised cell number [9, 15] of the same molecule?
Answer: The normalised cell number was 1.16.

Question: And the normalised cell number [9, 16]?
Answer: The normalised cell number was 0.92.

Question: And the fold change [10, 17]?
Answer: Its fold change is 0.853 (inactive).

Question: What about the fold change [10, 18] of the same molecule?
Answer: The fold change was 1.28.

Question: What about the cell count [10, 19] of the same molecule?
Answer: The cell count was 7570.

Question: And the cell count [10, 20]?
Answer: The cell count was 8880.

Question: And the z-score [11, 21]?
Answer: Its z-score is -0.0317 (inactive).

Question: What about the z-score [11, 22] of the same molecule?
Answer: Its z-score is -0.776.

Question: What about the remaining NAD [12] of the same molecule?
Answer: Its remaining NAD is 10 nM (inactive).

Question: What does the source list for `CC(C)Cn1cnc2c(N)nc3ccccc3c21`?
Answer: parasite load remaining [13]: 11.9% (inactive); viability [13]: 62.5%; nuclear beta-catenin stimulation ([1]; at 10 µM): 1.6% (inactive); nuclear beta-catenin stimulation ([1]; stimulation, at 2 µM): 0.2%; insulin secretion stimulation [2]: 0% (inactive); viability decrease [3]: -1.15% (inactive); tube area decrease [4]: -3.6% (inactive); GLP1 secretion stimulation [5]: 0.6% (inactive); inhibition of viability [6]: -6.6% (inactive); viability decrease (inhibition) [7]: 49.5% (inactive); viability decrease (inhibition) [8]: 0.7% (inactive); red/green cell ratio (normalised) [9]: 1.33 (inactive); normalised cell number [9, 15]: 1.11; normalised cell number [9, 16]: 1.48; fold change [10, 17]: 0.846 (inactive); fold change [10, 18]: 0.971; cell count [10, 19]: 9200; cell count [10, 20]: 10900; z-score [11, 21]: 0.0496 (inactive) and 0.611 (inactive); z-score [11, 22]: 0.716 and 0.772; remaining NAD [12]: 10 nM (inactive)

— PubChem BioAssay
